Results published in PubChem BioAssay (NCATS).
Records with an inconclusive call do not appear. Calls of active or inactive are those of the source. Unless noted, calls come from the whole dose curve; as a rule, active = well fitted curve in either direction with a large enough effect (not every such curve was filed as active); inconclusive = small, poorly fitted or top-dose-only effect, or another doubt; inactive = flat fitted curve, though single readings scatter.

Columns and labels:
[1] = AP1 Signaling Pathway (AID 357); conditions: ME-180 AP-1-bla reporter, EGF-induced, beta-lactamase ratio, 5 h; at 17.2 µM (top of the series) unless noted;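 note: ME-180 reporter cells stimulated with EGF at its EC50 level; % is set by controls: 0 for no effect and ±100 for the full control effect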
Procedure, shortened: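 Read-out was the 460nm/530nm emission ratio (excitation 405nm) after CCF4 loading for 2.5 hours at room temperature. Cells carried an AP-1-driven beta-lactamase reporter, were stimulated with EC50 EGF plus compound for 5 hours, and AC50 values came from titrations.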

[2] = NFAT Signaling Pathway (AID 444); conditions: Jurkat NFAT-bla M1, carbachol, beta-lactamase ratio, 5 h; at 17.2 µM (top of the series) unless noted;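 note: carbachol stimulus at about its EC50 of 1 µM final; % is set by controls: 0 for no effect and ±100 for the full control effect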
Procedure, shortened: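 Read-out: CCF4 FRET ratio (460 nm/530 nm) after 1 h RT dye loading, used for %activity and AC50 from titration series. Cells: Jurkat NFAT-β-lactamase/M1 line, treated with compound plus 1 uM carbachol for 5 h, 37 °C.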

[3] = Stat Signaling Pathway (AID 446);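 note: ME-180 cervical cancer cells given 40 pM IL-6 alongside compound; SIE-controlled beta-lactamase reporter measured as 460/530 nm FRET emission ratio; % is set by controls: 0 for no effect and ±100 for the full control effect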
Procedure, shortened: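 Reporter line: ME-180 cervical carcinoma, SIE-beta-lactamase. Treatment: compound with 40 pM IL-6, 5 hrs, 37 C, in low-serum OPTI-MEM with 10 mM HEPES pH 7.3. Detection: 460/530 nm fluorescence.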

[4] = target: Glucocorticoid receptor (Homo sapiens) (UniProt P04150); assay: GR-GFP Redistribution (AID 450;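 active = compounds whose dose series gives a full or clear partial fitted curve of increased nuclear translocation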; note: potency is the fitted concentration of half-maximal effect); conditions: U2OS GR-GFP nuclear translocation, laser cytometry, 2 h
Chain of Glucocorticoid receptor (Homo sapiens) (P04150 whole entry, looked up): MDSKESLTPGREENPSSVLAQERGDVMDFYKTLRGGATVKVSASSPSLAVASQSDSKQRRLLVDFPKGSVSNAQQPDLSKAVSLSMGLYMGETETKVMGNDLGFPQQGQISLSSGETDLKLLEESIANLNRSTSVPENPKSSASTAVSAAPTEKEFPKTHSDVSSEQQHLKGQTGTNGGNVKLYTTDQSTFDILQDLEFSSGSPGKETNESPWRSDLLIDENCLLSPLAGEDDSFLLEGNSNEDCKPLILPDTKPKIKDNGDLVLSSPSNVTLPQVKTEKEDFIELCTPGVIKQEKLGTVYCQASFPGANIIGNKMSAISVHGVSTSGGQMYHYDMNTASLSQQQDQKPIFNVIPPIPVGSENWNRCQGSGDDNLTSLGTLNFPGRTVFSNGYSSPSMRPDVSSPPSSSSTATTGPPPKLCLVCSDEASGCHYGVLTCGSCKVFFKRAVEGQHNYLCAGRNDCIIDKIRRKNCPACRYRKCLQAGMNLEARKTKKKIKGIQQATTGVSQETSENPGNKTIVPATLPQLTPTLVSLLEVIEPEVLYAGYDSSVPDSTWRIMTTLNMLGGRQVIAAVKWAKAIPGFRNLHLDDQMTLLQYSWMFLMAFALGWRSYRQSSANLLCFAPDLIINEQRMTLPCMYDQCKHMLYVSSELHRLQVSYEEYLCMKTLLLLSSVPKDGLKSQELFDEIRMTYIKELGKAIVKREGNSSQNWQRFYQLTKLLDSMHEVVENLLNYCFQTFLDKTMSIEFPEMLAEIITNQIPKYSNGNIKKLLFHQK

Cc1ccc2c(c1)[C@@H]1CN(C)CC[C@@H]1N2C(=O)Nc1cccc(C(F)(F)F)c1
inactive: activity change, negative = inhibition [1] 28.8% | activity change, negative = inhibition [2] -12.5% | outcome [3] | Potency [4] > 20.6 µM

CC(C)(C)OC(=O)c1c(N)n(Cc2ccco2)c2nc3ccccc3nc12
inactive: activity change, negative = inhibition [1] -26.4% | activity change, negative = inhibition [2] 5.75% | outcome [3] | Potency [4] > 20.6 µM
